Screening results deposited in PubChem BioAssay by National Center for Advancing Translational Sciences (NCATS).
TDP1 cell noCPT: qHTS for Inhibitors of human tyrosyl-DNA phosphodiesterase 1 (TDP1): qHTS in cells in absence of CPT | DT40 Tdp1-/- hTDP1 cells, no CPT, ATP luminescence, 48 h | Potency, µM (titrated, usually from 46.2 µM), for inactives: top-dose activity change, negative = growth inhibition, usual class: inhibitors | 15% of 420,000 active | AID 686978, 2013; further: potency means the concentration at half of the fitted maximal effect; nearly all actives have a fitted effect of over 55% in size
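Cells were dispensed at 400 per well, compounds added by pin tool, plates incubated ≥48 hr at 37 °C, then CellTiter-Glo added for 30 min at room temperature before luminescence reading. Line: DT40 Tdp1-/- complemented with hTDP1; camptothecin omitted.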
VP16 counter: Gal4-VP16 reporter inhibition counter-screen; Drosophila S2 Gal4-VP16 UAS-luciferase, luminescence, 20 h; Potency, µM (top dose mostly 53.6 µM), inactives show at the top dose activity, negative = inhibition, actives largely listed as inhibitors; AID 2546; 3.5% of 310,000 active;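 further: Gal4-VP16 expression switched on by copper sulfate through the metallothionein promoter; potency means the concentration at half of the fitted maximal effect; nearly all actives have a fitted effect of over 50% in size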
ELG1 DNA repair: inhibitors of ELG1-dependent DNA repair in HEK293T cells. Potency, µM (series often up to 46.1 µM), for the others: at the highest dose activity change, negative = inhibition, hits mostly inhibitors. 2.3% of 330,000 active. HEK293T ELG1-luciferase reporter, luminescence, 16 h; DNA damage induced by 5-fluorouridine. AID 504467; further: potency means the concentration at half of the fitted maximal effect; nearly all actives have a fitted effect of over 55% in size
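Step one: seed 2,000 cells per well. Step two: pin-transfer compound or DMSO alongside 5-fluorouridine. Step three: incubate 16 hr, 37 °C, 5% CO2. Step four: add ONE-Glo, wait 30 min, read luminescence.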
RORgamma inh: blocks mouse ROR gamma transcriptional activity. 5.4% of 310,000 active. Potency, µM (doses to about 53.6 µM), for the others: top-dose activity change, negative = inhibition, usual class: inhibitors. Drosophila S2 Gal4-RORgamma UAS-luciferase reporter, 20 h; further: potency means the concentration at half of the fitted maximal effect; nearly all actives have a fitted effect of over 60% in size
Target sequence (P51450 whole entry, looked up, the tested form may be a part): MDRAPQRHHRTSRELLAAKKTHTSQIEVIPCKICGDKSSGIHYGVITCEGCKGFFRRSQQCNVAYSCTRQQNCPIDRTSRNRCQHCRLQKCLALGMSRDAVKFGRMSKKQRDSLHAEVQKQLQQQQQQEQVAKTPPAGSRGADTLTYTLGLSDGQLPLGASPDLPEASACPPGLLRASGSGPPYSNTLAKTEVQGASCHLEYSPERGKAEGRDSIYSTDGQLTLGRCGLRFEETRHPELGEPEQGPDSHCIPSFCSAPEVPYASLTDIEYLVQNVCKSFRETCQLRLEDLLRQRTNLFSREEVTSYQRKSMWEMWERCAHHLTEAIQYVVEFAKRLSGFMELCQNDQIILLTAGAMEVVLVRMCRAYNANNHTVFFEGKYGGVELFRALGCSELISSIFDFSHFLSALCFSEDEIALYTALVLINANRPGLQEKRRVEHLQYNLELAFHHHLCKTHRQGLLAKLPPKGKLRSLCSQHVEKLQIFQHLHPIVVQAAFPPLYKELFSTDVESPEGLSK
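A Gal4/UAS one-hybrid system in insect cells: metallothionein-promoter Gal4–ROR gamma fusion plus Photinus luciferase reporter. Copper sulfate 700 uM final, 20 hr ambient incubation, luminescent detection after 10 min with reagent.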
IL-1B inflam inh: blocks inflammasome-driven IL-1 beta release. THP-1 LPS/ATP IL-1B secretion, AlphaLISA, 16 h; stronger effect = lower value. 4.7% of 360,000 active. activity change, % at 57.5 µM; in the data active means activity change below about -50%; inconclusive means mostly about -30% to -49%
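Secreted IL-1B measured by AlphaLISA bead assay after 16 h compound exposure of THP-1 cells; compounds (final up to 57.5 uM) added 1 h before LPS (250 ng/mL) and ATP (1.25 mM) stimulation; lower signal means less secretion.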
DT40 TDP1 CPT: growth inhibition of DT40 Tdp1-/-;hTDP1 cells with camptothecin (screen for TDP1 inhibitors). chicken DT40 Tdp1-/-;hTDP1 cells + 20 nM CPT, ATP luminescence, 48 h. Potency, µM (top dose mostly 46.2 µM), without a hit: top-dose activity change, negative = growth inhibition, actives largely listed as inhibitors. 12% of 420,000 active; further: potency means the concentration at half of the fitted maximal effect; nearly all actives have a fitted effect of over 55% in size
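Chicken DT40 Tdp1-/- cells stably complemented with human TDP1 were seeded at 400 cells/well in medium containing 20 nM camptothecin, exposed to pin-transferred compounds, and grown at 37 °C for at least 48 hr. Viability was read as ATP luminescence.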
Numbers without * were called inactive; ? = inconclusive; . = not tested or not shown; [ ] = another dose, or the depositor's remark. Compounds with a hit are over-represented: about 21% of the library has one in this group of screens. Unless noted, the call rests on the fitted dose curve; in most records, active means well fitted curve in the direction sought with a large enough effect; inconclusive means small, poorly fitted or top-dose-only effect, or another doubt; inactive means no such curve, though single readings can be large; an effect the other way counts as inactive or inconclusive. On the % scale 0 is the no-effect control and ±100 the full control effect.

SMILES	TDP1 cell noCPT	VP16 counter	ELG1 DNA repair	RORgamma inh	IL-1B inflam inh	DT40 TDP1 CPT
CN1OC[C@@H]2CN[C@H](c3ccc(-c4cc5ccccc5o4)cc3)C[C@@H]21	23.1µM*	.	.	.	-9.8	16.4µM*
CN(C)c1cccc(C(=O)NCC(c2ccco2)N(C)C)c1 (stereo unspecified)	0.0%	4.4%	?	-4.2%	13.6	-5.0%
Cc1cc(NCCO)nc(-n2nc(C)cc2C)n1	-5.4%	20µM*	-1.0%	6.31µM*	0.0	13.1%
O=C(Nc1ccccc1)c1ccc(NCc2ccco2)c(S(=O)(=O)N2CCOCC2)c1	?	-6.8%	?	?	-12.7	-15.2%
COC(=O)/C(C#N)=C/c1c(Oc2cccc(C)c2C)nc2ccccn2c1=O	-25.7%	0.1%	-4.4%	-2.3%	24.0	0.5%
CC(O)[C@H]1CNC(=S)N1CCc1cccc(F)c1 (stereo partly specified)	-17.3%	-13.0%	-1.5%	-0.1%	11.3	8.4%
COc1ccc2cc(Br)ccc2c1CC(=O)NC1CC(C)(C)NC(C)(C)C1	23.1µM*	-2.1%	?	4.4%	-65.7*	?
CNc1ccc(/C=C/C(=O)c2cccc3ccccc23)cc1[N+](=O)[O-]	16.4µM*	4.2%	-28.0%	29.0%	-91.8*	16.4µM*
COc1ccc(-c2[nH]ncc2C(=O)NCc2cccc(Cl)c2)cc1	?	.	.	.	.	3.5%
Cc1cn(C2CC3OCC(NC(=O)C(Cc4ccccc4)NC(=O)OC(C)(C)C)C3O2)c(=O)[nH]c1=O (stereo unspecified)	.	-7.9%	.	-8.3%	.	.
CN(c1ccc(C(=O)Nc2ccc3c(c2)OCO3)cc1)S(C)(=O)=O	?	-6.1%	?	-38.9%	?	-13.1%
COc1ccc(C2/C=C\CN(CC3CC3)CC(=O)N2Cc2ccc(F)cc2)cc1 (stereo unspecified)	?	16.5%	3.8%	-31.9%	-23.1	?
O=C(Nc1ccc(Cl)c(Cl)c1)Nc1nc(-c2ccccc2)cs1	13µM*	?	-21.0%	38.7%	-17.8	11.6µM*
CCC(CO)Oc1cc(NC(=O)c2ccccc2C)c2ncn(C(C)C)c2c1 (stereo unspecified)	-12.3%	.	-15.7%	.	0.0	?
Cc1onc(-c2ccccc2Cl)c1C(=O)NCC1CCCO1 (stereo unspecified)	-2.3%	-3.2%	?	2.7%	-0.5	-16.8%
COc1ccc(CCNC(=O)/C=C/c2ccc(OC)c(S(=O)(=O)N3CCOCC3)c2)cc1	5.8µM*	6.4%	-18.1%	-1.8%	11.9	?
O=C(CCCN1C(=O)c2cccc3cccc(c23)C1=O)NC1CCS(=O)(=O)C1 (stereo unspecified)	-8.8%	-9.5%	1.1%	14.8%	-23.8	-2.4%
CCN(CC)c1ccc(C(=O)OCC(=O)Nc2ncccn2)cc1	-2.1%	.	-13.6%	.	1.3	2.8%
COc1ccc2c3c(c(=O)oc2c1)C1O[C@](CCCCN2C(=O)c4ccccc4C2=O)(Cc2cc(OC)c(OC)cc21)O3	.	2.1%[10 µM]	.	5.2%[10 µM]	.	.
CCC(C)n1c(=N)c(C(=O)NC2CCCCC2)cc2c(=O)n3ccccc3nc21 (stereo unspecified)	16.4µM*	.	.	.	.	?
COc1cc2ccccc2cc1C(=O)Nc1ccc(O)cc1	?	-25.8%	?	21.7%	0.5	-30.0%
N#Cc1ccccc1NC(=O)Cn1cnc2onc(-c3cccc(F)c3)c2c1=O	-11.3%	.	.	.	.	-1.5%
COc1ccc(S(=O)(=O)N(CCc2ccccc2)CC(=O)NCc2ccccc2)cc1OC	?	.	.	.	.	16.4µM*
COC(=O)C1=C(C)N(C)C(=S)NC1c1ccc(OC)cc1OC (stereo unspecified)	-15.3%	?	-3.4%	15.8µM*	-3.0	-11.8%
CS(=O)(=O)c1ccccc1C(=O)N(CCC1=CCCCC1)c1c(N)n(Cc2ccccc2)c(=O)[nH]c1=O	?	.	?	.	-5.1	29.1µM*
SMILES	TDP1 cell noCPT	VP16 counter	ELG1 DNA repair	RORgamma inh	IL-1B inflam inh	DT40 TDP1 CPT
COC(=O)c1ccc(NC(=O)c2nc(S(=O)(=O)Cc3cccc(C)c3)ncc2Cl)cc1	0.517µM*	4.47µM*	16.4µM*	6.31µM*	-102.8*	0.581µM*
Cc1c(NS(=O)(=O)c2ccc(C(C)(C)C)cc2)c(=O)n(-c2ccccc2)n1C	-5.7%	.	.	.	.	-2.2%
CCOC(=O)c1ccc(NC(=O)CCc2nc(-c3cccc(C)c3)no2)cc1	16.4µM*	-12.0%	?	7.9%	?	?
O=C(Nc1ccccc1F)Nc1ccccc1Br	?	?	?	31.1%	-0.2	-25.1%
COc1cccc(C(=O)Nc2ccc3[nH]ncc3c2)c1	-28.7%	-29.6%	?	-32.7%	-57.3*	-4.9%
CCCCOc1ccc(C(=O)CCN2CCOCC2)cc1	6.51µM*	?	?	?	-103.5*	5.17µM*
Cc1cccc(N(CC(=O)N2CCc3ccccc3C2)S(C)(=O)=O)c1C	-3.8%	-7.0%	0.0%	17.7%	15.4	0.4%
O=S(=O)(NCCc1ccccc1)c1ccccc1Br	.	-13.1%	.	17.0%	.	.
O=C(C[n+]1ccccc1)N/N=C/c1cc(Br)ccc1O	-22.3%	-0.6%	-9.5%	?	11.7	7.9%
CCCCn1c(=NC(=O)c2cccnc2)c(C(=O)OCC)cc2c(=O)n3ccccc3nc21	16.4µM*	-20.4%	?	-22.4%	5.1	23.1µM*
Cc1ccc(S(=O)(=O)NC(=O)C2(C)CCN2C(=O)c2ccccc2)cc1 (stereo unspecified)	-10.1%	.	.	.	0.0	0.2%
COc1ccccc1N(Cc1cc2ccc(C)cc2[nH]c1=O)C(C)=O	-2.4%	-1.4%	-11.0%	9.1%	0.0	3.3%
C[C@@H](C(=O)Nc1ccc(OC(F)F)c(Cl)c1)N1C(=O)C2CC=CCC2C1=O (stereo partly specified)	-26.8%	.	-3.5%	.	5.8	3.5%
O=S(=O)(c1ccccc1)N1CCC[C@@]2(CCN(Cc3cc(C(F)(F)F)cc(C(F)(F)F)c3)C2)C1	?	-4.3%	.	11.2%	.	?
Cc1cc(C)c(S(=O)(=O)N2CCCOC2CNC(=O)C(=O)NCCc2c[nH]c3ccccc23)c(C)c1 (stereo unspecified)	14.6µM*	-10.9%	?	?	-15.0	?
COc1ccc(NC(=O)c2cccc3ccccc23)cc1	20.6µM*	?	6.1%	0.8%	-7.0	18.4µM*
CC(C)c1ccc(NC(=S)N2CCCC(c3ccc(F)cc3)=N2)cc1	29.1µM*	-12.0%	-3.8%	11.2µM*	-20.3	?
COc1cccc(C(=O)Nc2nc(-c3ccncc3)cs2)c1	?	-7.3%	7.0%	0.3%	0.0	-9.0%
C#CCn1c(=NC(=O)c2cccs2)sc2cccc(OCC)c21	20.6µM*	-2.8%	-10.7%	-24.1%	42.8	-25.0%
CN(C)c1ccc(C2(c3ccc(N(C)C)cc3)OC(=O)c3cc(N)ccc32)cc1	?	7.4%	-3.3%	13.4%	-10.2	-15.9%
CCN1CCN(C(c2ccccn2)c2c(NC(=O)c3ccccc3)sc(C)c2C)CC1 (stereo unspecified)	8.2µM*	-10.7%	-20.6%	-30.6%	?	8.2µM*
